Experimental data: the supplement of paper PMC9694430
Where a name gives a salt, the structure may show the parent alone.

Columns and labels:
Experiment in all cases: thermal shift delta Tm vs DMSO control; higher = stronger stabilization (binding)
Conditions in all cases: 12.5 µM; protein concentration 2 µM
[1] = test system: LOC_OS01G01410-cb001
Method in brief: (§1)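 Thermal shift values come from differential scanning fluorimetry on purified rice kinase domains made in E. coli, with melting temperatures obtained from Boltzmann fits. Samples of 19.5 μl held 2 μM kinase, 100 mM potassium phosphate pH 7.5, 150 mM NaCl, 10% glycerol, 5 × SYPRO Orange and compound in DMSO, and were heated from 25°C to 95°C at 0.05°C/s. Each shift is a triplicate mean relative to the DMSO-only protein sample.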

[2] = test system: LOC_OS01G02750-cb003
Method in brief: as §1

[3] = test system: LOC_OS01G10900-cb004
Method in brief: as §1

[4] = test system: LOC_OS01G13800-cb001
Method in brief: as §1

[5] = test system: LOC_OS01G14860-cb001
Method in brief: as §1

[6] = test system: LOC_OS01G21960-cb002
Method in brief: as §1

[7] = test system: LOC_OS01G39600-cb002
Method in brief: as §1

[8] = test system: LOC_OS01G48390-cb002
Method in brief: as §1

[9] = test system: LOC_OS01G51400-cb002
Method in brief: as §1

[10] = test system: T1, LOC_OS01G52050-cb004
T1 sequence (whole entry): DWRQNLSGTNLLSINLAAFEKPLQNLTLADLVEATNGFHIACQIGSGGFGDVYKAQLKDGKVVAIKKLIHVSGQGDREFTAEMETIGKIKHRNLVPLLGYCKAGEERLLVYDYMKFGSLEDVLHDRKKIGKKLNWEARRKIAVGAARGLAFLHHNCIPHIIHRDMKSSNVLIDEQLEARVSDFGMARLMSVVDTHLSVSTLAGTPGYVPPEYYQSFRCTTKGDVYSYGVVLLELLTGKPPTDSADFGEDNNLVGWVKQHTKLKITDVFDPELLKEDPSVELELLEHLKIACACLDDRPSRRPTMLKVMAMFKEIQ
Method in brief: as §1

[11] = test system: LOC_OS01G57100-cb003
Method in brief: as §1

[12] = test system: LOC_OS01G60330-cb001
Method in brief: as §1

[13] = test system: LOC_OS01G60700-cb002
Method in brief: as §1

[14] = test system: LOC_OS01G63280-cb003
Method in brief: as §1

[15] = test system: LOC_OS01G67340-cb003
Method in brief: as §1

[16] = test system: LOC_OS01G70970-cb002
Method in brief: as §1

[17] = test system: LOC_OS02G07810-cb001
Method in brief: as §1

[18] = test system: LOC_OS02G08530-cb003
Method in brief: as §1

[19] = test system: LOC_OS02G14120-cb001
Method in brief: as §1

[20] = test system: LOC_OS02G17970-cb001
Method in brief: as §1
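Further: purified Escherichia coli-expressed rice kinase domain construct.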

Compound	thermal shift delta Tm [1]	thermal shift delta Tm [2]	thermal shift delta Tm [3]	thermal shift delta Tm [4]	thermal shift delta Tm [5]	thermal shift delta Tm [6]	thermal shift delta Tm [7]	thermal shift delta Tm [8]	thermal shift delta Tm [9]	thermal shift delta Tm [10]	thermal shift delta Tm [11]	thermal shift delta Tm [12]	thermal shift delta Tm [13]	thermal shift delta Tm [14]	thermal shift delta Tm [15]	thermal shift delta Tm [16]	thermal shift delta Tm [17]	thermal shift delta Tm [18]	thermal shift delta Tm [19]	thermal shift delta Tm [20]
CCn1c(-c2nonc2N)nc2c(C#CC(C)(C)O)ncc(OC[C@H]3CCCNC3)c21	1.38 °C	0.87 °C	0.42 °C	0.37 °C	3.95 °C	0.53 °C	0.32 °C	0.07 °C	0.09 °C	0.04 °C	0.99 °C	0.93 °C	1.82 °C	-0.01 °C	-0.43 °C	0.35 °C	0.56 °C	0.64 °C	0.88 °C	-0.03 °C
N#C/C(=C(/N)Sc1ccc(N)cc1)c1ccccc1C(F)(F)F	1.06 °C	-0.14 °C	0.32 °C	0.3 °C	0.5 °C	0.38 °C	-0.02 °C	0.18 °C	-0.05 °C	0.3 °C	0.82 °C	0.59 °C	0.64 °C	-0.09 °C	-0.57 °C	0.23 °C	0.12 °C	0.32 °C	-0.1 °C	0.43 °C
Nc1nc(N)c2nc(-c3cccc(O)c3)c(-c3cccc(O)c3)nc2n1	0.47 °C	0.72 °C	1.95 °C	0.77 °C	1 °C	1.07 °C	-0.28 °C	0.4 °C	0.49 °C	1.16 °C	2.01 °C	3.89 °C	1.27 °C	0.44 °C	-0.24 °C	0.19 °C	1.52 °C	0.91 °C	1.95 °C	1.03 °C
CC(C)CC(=O)Nc1n[nH]c2c1CN(C(=O)C1CCN(C)CC1)C2(C)C	0.12 °C	1.36 °C	0.4 °C	0.44 °C	6.4 °C	1.05 °C	-0.1 °C	0.75 °C	0.45 °C	0.59 °C	1.01 °C	1.35 °C	0.94 °C	0.65 °C	0.25 °C	0.19 °C	1.09 °C	0.95 °C	0.04 °C	1.36 °C
COc1ccc(COc2cc3oc(=O)c4cc(C(C)O)ccc4c3cc2OC)cc1 (stereo not given) [Palomid 529 (P529)]	0.67 °C	0.16 °C	1.07 °C	0.03 °C	0.14 °C	0.64 °C	-0.21 °C	0.4 °C	0 °C	0.04 °C	2.39 °C	1.07 °C	1.23 °C	0.19 °C	0.25 °C	0.51 °C	0.98 °C	1.87 °C	1.04 °C	0.5 °C
CNCc1ccc(-c2cc(-c3nc(-c4ccc(S(=O)(=O)C(C)C)cc4)cnc3N)on2)cc1	1.4 °C	1.1 °C	3 °C	0.25 °C	4.67 °C	1.88 °C	1.85 °C	0.69 °C	0.46 °C	1.41 °C	1.41 °C	0.91 °C	1.58 °C	0.5 °C	0.06 °C	0.3 °C	2.33 °C	1.56 °C	2.23 °C	1.43 °C
C[C@H](NC(=O)/C(C#N)=C/c1cccc(Br)n1)c1ccccc1	-1.2 °C	-2.27 °C	-0.05 °C	-0.79 °C	-1.13 °C	-0.08 °C	-1.71 °C	0.12 °C	-1 °C	-1.36 °C	2.09 °C	0.03 °C	-0.53 °C	-4.67 °C	-1.18 °C	-1.46 °C	0.51 °C	0.47 °C	-1.36 °C	-2.09 °C
Cc1ccc(NC(=O)c2ccc(CN3CCN(C)CC3)cc2)cc1Nc1nccc(-c2cccnc2)n1 [Imatinib Mesylate (STI571)]	1.08 °C	0.88 °C	1.18 °C	0.6 °C	0.15 °C	0.23 °C	0.07 °C	0.86 °C	0.08 °C	0.02 °C	1 °C	0.66 °C	0.7 °C	0.06 °C	-0.58 °C	-0.12 °C	0.51 °C	1.09 °C	0.52 °C	0.04 °C
N#Cc1ccc2[nH]c(O)c(-c3ccc(CN4CCOCC4)cn3)c2c1	0.79 °C	1.84 °C	0.41 °C	-0.53 °C	6.12 °C	0.79 °C	1.95 °C	1.33 °C	0.34 °C	0.44 °C	-0.18 °C	0.88 °C	1.33 °C	0.3 °C	-0.02 °C	0.56 °C	0.82 °C	1.04 °C	-0.04 °C	0.51 °C
CN1CCN(Cc2ccc(NC(=O)Nc3ccc(Oc4ccnc(N)n4)cc3)cc2C(F)(F)F)CC1	0.75 °C	4.82 °C	0.41 °C	0.15 °C	7.67 °C	0.98 °C	0.62 °C	1.03 °C	0.2 °C	1.93 °C	-0.21 °C	0.73 °C	1.34 °C	8.29 °C	0.95 °C	2.3 °C	0.57 °C	2.59 °C	6.74 °C	1 °C
CC(C)Nc1cc(-c2c[nH]c(C(=O)N[C@H](CO)c3cccc(Cl)c3)c2)c(Cl)cn1	6.3 °C	1.26 °C	0.37 °C	0.75 °C	5.82 °C	1.37 °C	1.63 °C	1.24 °C	0.12 °C	2.18 °C	2.03 °C	1.73 °C	1.28 °C	0.91 °C	1.23 °C	0.59 °C	1.19 °C	1.18 °C	1.13 °C	1.49 °C
O=C(O)[C@]1(Cc2cccc(Nc3nccs3)n2)CC[C@@H](Oc2cccc(Cl)c2F)CC1	1.81 °C	1.68 °C	3.48 °C	-1.25 °C	5.16 °C	1 °C	2.55 °C	3.01 °C	-0.7 °C	13.5 °C	5.7 °C	1.72 °C	-1.18 °C	0.43 °C	3.34 °C	9.45 °C	0.53 °C	5.62 °C	13.5 °C	0.24 °C
O=C(NCCO)c1cccc(-c2cc(Nc3ccc(OC(F)(F)F)cc3)ncn2)c1	0.32 °C	0.32 °C	0.34 °C	0.62 °C	1.32 °C	0.44 °C	0.3 °C	2.99 °C	0.2 °C	1.46 °C	1.41 °C	0.68 °C	0.09 °C	0.31 °C	0.88 °C	0.38 °C	0.33 °C	0.44 °C	-0.05 °C	0.95 °C
